Hit rate of the full screen: of about 300,000 compounds, about 37,000 (12%) were called active. The sample holds actives, similar compounds and a random draw of the others, so the mix is not that of the screen. Unmarked numbers belong to inactive results. Cut-off read from the data, not from the text of the source: active = max response mostly above about 13% (no sharp cut-off); inactive = mostly below about 14%.

A short description of the assay: Cycloheximide Counterscreen for Small Molecule Inhibitors of Shiga Toxin. Note: read at 38.3 µM for the half of the compounds with a filed dose; 0% is about no effect. The note with it: cell reporter, cycloheximide protein synthesis inhibition counterscreen; hits give high values. (Counterscreens check selectivity or assay interference.)
`Cc1noc(C)c1S(=O)(=O)Nc1ccc(C(=O)N2CCN(c3ccc(F)cc3)CC2)cc1`: the max response was 11.8%.

`Brc1ccccc1/C=N/Nc1nc2ccccc2o1`: the max response is 35.3% (active).

Turning to `O=C(Nc1ccc(C(=O)NCc2ccccc2Cl)cc1)C1=CSCCO1`, the max response is 31.9% (active).

In the case of `COc1ccc2ccccc2c1CNc1nnnn1C`, the max response is -2.6%.

Consider `CCNC(=S)Nc1cccc(Cl)c1C`, for which the max response was -2.36%.

Consider `CCCC(=O)N(CCN1CCOCC1)c1nc2ccc(OCC)cc2s1`, for which the max response is 16.6%.

Take `CCOc1ccc(C(=O)CCN2CCOCC2)cc1`: the max response was 9.26%.

Turning to `O=C1/C(=C/c2cccs2)SC(=S)N1C1CCS(=O)(=O)C1` (stereo not drawn), the max response was -0.776%.

`COc1ccc(C=C(C#N)C#N)c(CSc2ccccn2)c1`: the max response is -3.44%.

In the case of `Cc1c(Cl)cccc1NC(=O)NCCCN1CCCC1=O`, the max response is -0.801%.

Regarding `O=C(OCCN1C(=O)c2ccccc2C1=O)Oc1ccccc1`, the max response was -5.45%.

In the case of `COc1ccc(C(=O)C[n+]2ccc(N)c(C)c2C)cc1`, the max response was -5.16%.

In the case of `COc1ccc(/C=N/OCC(=O)N(Cc2ccccc2)c2ccccc2C(=O)O)cc1`, the max response is -1.3%.

Turning to `CCS(=O)(=O)Nc1ccc(C2=NN(C(C)=O)C(c3cccs3)C2)cc1` (stereo not drawn), the max response was 16%.

With `Cc1ccccc1NC(=S)NC(=O)Cc1ccc(Cl)cc1`, the max response is -2.71%.

As to `CC1CCCCN1C(=S)NCc1ccccc1` (stereo not drawn), the max response was 0.333%.

As to `O=C(CCN1C(=O)[C@H]2CC=CC[C@H]2C1=O)NCc1nc(-c2ccccc2)no1`, the max response is 6.47%.

In the case of `c1csc(-c2cn3c(n2)SCC3)c1`, the max response is 22.4% (active).

Turning to `COc1ccccc1OCCNc1cc(N2CCOCC2)ccc1[N+](=O)[O-]`, the max response was 24.7% (active).

`COc1cc(S(=O)(=O)N2CCN=C2c2ccccc2)ccc1Cl`: the max response is 3.04%.

With `C=CCOc1ccc(/C=C2\SC(=S)N(CCC(=O)O)C2=O)cc1`, the max response is -2.97%.

Take `O=C(NCc1cn2ccsc2n1)Nc1cccc(Cl)c1`: the max response was -2.26%.

For the molecule `Cc1c(/C=N\NC(=O)c2cc3ccccc3o2)c2ccccc2n1C`, the max response is 5.05%.

For `CCOc1ccc(-n2c(SCC(N)=O)nnc2-c2ccco2)cc1`, the max response was -1.88%.

With `CN1C(=O)/C(=C/C=C2\SCCN2C)OC1=S`, the max response is 37.4% (active).

Turning to `Oc1ccc(N=Nc2nccs2)c(O)c1`, the max response is 38% (active).

Turning to `CCNC(=S)N(CCN(CC)CC)Cc1cc2cc3c(cc2[nH]c1=O)OCO3`, the max response was -2.69%.

For `CCOC(=O)/C(C#N)=C/c1ccc(N2CCN(Cc3ccccc3)CC2)cc1`, the max response is 10.2% (active).

In the case of `CC(=O)N1CCC(C(=O)Nc2nc(-c3ccccc3)ns2)CC1`, the max response is 0.624%.

Consider `O=C(CNCc1ccc(F)cc1)Nc1ccccc1-c1ccccc1`, for which the max response was -4.19%.

Take `O=C(Cn1cc(C(F)(F)F)ccc1=O)N/N=C/c1ccc(Cl)cc1Cl`: the max response is -2%.

Turning to `Cn1cnc([N+](=O)[O-])c1Sc1ccccc1`, the max response is -3.34%.

Consider `CCS(=O)(=O)Nc1ccc(C(=O)NCCSc2ccccc2)cc1`, for which the max response was 30% (active).

With `[O-][N+]12CCCCC1CCCC2CO` (stereo not drawn), the max response is -2.81%.

On to `O=C(NCCNc1ccc([N+](=O)[O-])cc1Cl)c1ccccc1F`, for which the max response is 12.9%.

With `C=CCc1cccc(/C=N/NC(=O)COc2ccc(-n3cnnn3)cc2)c1O`, the max response is 7.64%.

On to `O=C1N=C2SCCN2/C1=C\c1c(Cl)cccc1Cl`, for which the max response was 1.23%.

For the molecule `COc1cc(/C=N/NC(=O)CNC(=O)c2ccncc2)ccc1OC(C)=O`, the max response was -4.24%.

Turning to `Cc1cc(N=Nc2ccc3ccccc3c2)ccc1O`, the max response is 46.6% (active).

For `CCCC(=O)Nc1ccc(C(=O)N/N=C/c2ccc[nH]2)cc1`, the max response was 7.57%.

On to `Cc1cccc(NC(=O)/C(=C\c2ccco2)NC(=O)c2ccccc2)c1`, for which the max response was 11.3%.

With `CCc1ccc2c(c1)C1(NN=C(c3ccccc3)S1)C(=O)N2` (stereo not drawn), the max response was 69.8% (active).

Regarding `COc1ccc(-n2cnc3cc(C(=O)NC4CCCC4)ccc32)cc1`, the max response was -1.06%.

Regarding `COc1ccc2nc(C)cc(Nc3cccc(C(=O)O)c3)c2c1`, the max response is -4.02%.

Consider `O=C(CSc1ccc(-c2ccc(Br)cc2)nn1)NCC1CCCO1` (stereo not drawn), for which the max response is -3.31%.

Regarding `CCOCN(C(=O)Cn1c(C(C)O)nc2ccccc21)c1c(C)cccc1CC` (stereo not drawn), the max response was -4.33%.

As for `CC1(C)SC2c3ccccc3C(=O)N2[C@@H]1C(=O)NCc1ccco1` (stereo partly drawn), the max response was -2.7%.

Consider `Cn1c(CNc2nc(-c3ccccc3)cs2)nnc1SCC(=O)c1ccccc1`, for which the max response was -2.68%.

Turning to `O=C(COC(=O)CCCNC(=O)c1ccc(Cl)cc1)Nc1cc(Cl)ccc1Cl`, the max response was -0.294%.

With `CN(CC(=O)Nc1cccc(F)c1)CC(=O)Nc1cccc([N+](=O)[O-])c1`, the max response is 13.6%.

Take `O=C(c1ccc(Cl)cc1)N1N=C(c2ccccn2)CC1(O)C(F)(F)F` (stereo not drawn): the max response is -0.573%.

Consider `COCCn1c(-c2ccc(OC)c(OC)c2)nc2ccccc21`, for which the max response was 18.4% (active).

As to `CN(Cc1ccccc1)CC(O)COc1ccc(CNCc2cc3ccccc3s2)cc1` (stereo not drawn), the max response is -1.23%.

In the case of `CCOC(=O)c1ccc(NNC(C)=O)c([N+](=O)[O-])c1`, the max response is 16.3%.

`COc1ccc(C(=O)N2CCCN(C)CC2)c(OC)c1`: the max response was -2.16%.

Regarding `Cc1ccc(-c2c3c(=O)n(C)c(=O)n(C)c3cn2-c2ccccc2O)cc1`, the max response is 21.5% (active).

`COc1ccccc1/C=N\Nc1cc(C)nc(-n2nc(C)cc2C)n1`: the max response was -2.45%.

As for `O=C1C(=O)N(CCCO)C(c2ccccc2)/C1=C(\O)c1ccc(Br)cc1` (stereo not drawn), the max response is 0.724%.

For `CCCNC(=O)c1c(Cl)cnn1-c1ccc(C)cc1`, the max response is 39.1% (active).

Consider `Cc1cc(C)c(NC(=O)CN2CCCCCC2)c(C)c1`, for which the max response was 34.2% (active).

Turning to `COc1cnc(-c2ccccn2)nc1Oc1ccc(C(C)(C)C)cc1`, the max response was 4.47%.

For the molecule `CC(C)(COC(=O)Nc1ccccc1)COC(=O)Nc1ccccc1`, the max response was 19% (active).

Regarding `Cc1cc(C)c(S(=O)(=O)c2ccc(F)cc2C)c(=O)[nH]1`, the max response is 0.432%.

Regarding `COc1ccc(CCNC(=O)C(=O)NCC2OCCN2S(=O)(=O)c2ccc(OC)c(C)c2)cc1` (stereo not drawn), the max response was 0.773%.

As to `NC(=O)Cc1ccc2c(c1)[nH]c1ccccc12`, the max response was 4.3%.

Regarding `Cc1cc(C)c(NC(=O)C[N+](C)(C)CC(O)COc2cccc3ccccc23)c(C)c1` (stereo not drawn), the max response is -2.87%.

Take `COc1ccc(-n2c(SCC(=O)NCc3ccco3)nnc2-c2c[nH]c3ccccc23)cc1`: the max response was 1.31%.

Take `Cc1ccc(S(=O)(=O)/N=C(/Nc2ccc3[nH]c(=O)[nH]c3c2)c2ccccc2)cc1`: the max response is -2.26%.

Take `CCCc1nnc(NC(=O)c2cccs2)s1`: the max response is 12.8% (active).

With `COC(=O)C(C)n1cnc2c(nnn2-c2ccc(F)cc2)c1=O` (stereo not drawn), the max response was -2.37%.

In the case of `CCOC(=O)N1CCN(S(=O)(=O)N2CCCC(C(=O)NCCCN3CCC(C)CC3)C2)CC1` (stereo not drawn), the max response was 1.6%.

Consider `Cc1cnc(C(=O)N2CCCC(C(=O)c3ccc(C(F)(F)F)cc3)C2)cn1` (stereo not drawn), for which the max response is -6.02%.

For `O=C(Nc1ccccc1N1CCOCC1)c1ccc(OCc2cscn2)cc1`, the max response was -3.59%.

As to `CCC(=O)c1cc2c(cc1NC(=O)c1cccs1)OCCO2`, the max response is -4.08%.

With `O=c1[nH]cccc1-c1nc2ccccc2n1Cc1ccc(Cl)cc1`, the max response is -10.6%.

For `CCN(CC)C(=O)c1sc2nc(-c3ccccc3)ccc2c1N`, the max response is 63.5% (active).

Turning to `CCCCOC(=O)Nc1nccs1`, the max response is 18.8%.

Turning to `CCC(C)NC(=O)c1ccc(N2CCC3(CC2)OCCO3)c([N+](=O)[O-])c1` (stereo not drawn), the max response was 20% (active).

In the case of `CN(CC1CCCO1)S(=O)(=O)c1ccc(C(=O)Nc2ccc([N+](=O)[O-])cc2)cc1` (stereo not drawn), the max response is -2.48%.

In the case of `COc1ccc(CN2CN(C3CCCC3)CSC2=S)cc1`, the max response is 3.32%.

As to `COc1ccccc1CC(=O)Nc1ccc(F)cc1F`, the max response is -2.45%.

On to `C/C(=N\NC(=O)Cc1ccccc1[N+](=O)[O-])c1cccnc1`, for which the max response is -0.525%.

Turning to `O=C1Nc2ccccc2C12Nc1ccccc1S2` (stereo not drawn), the max response was 33.2% (active).

Turning to `O=C(c1c(F)cccc1Cl)N1CCN(S(=O)(=O)c2ccc3c(c2)OCCCO3)CC1`, the max response was -1.76%.

As for `COc1ccc(CNc2nc3c(c(=O)[nH]c(=O)n3C)n2Cc2ccccc2)cc1`, the max response is 1.15%.

`CSc1ccccc1-c1nnc(-c2ccc(Cl)cc2)o1`: the max response was 29% (active).

In the case of `COc1ccc(Br)cc1C(=O)Nc1cccc(C)c1C`, the max response is -3.3%.

Regarding `COc1ccc(C2/C=C\CN(Cc3ccco3)C(C)C(=O)N2Cc2ccc(F)cc2)cc1` (stereo not drawn), the max response is 10.6%.

For `Cc1cc(C)c(C#N)c(SCc2ccc3c(c2)OCO3)n1`, the max response is -2.14%.

Regarding `CCNC(=S)N(CCN(CC)CC)Cc1cc2cc3c(cc2[nH]c1=O)OCCO3`, the max response was -0.726%.

As to `CCOC(=O)c1ccc(COC(=O)c2cc(=O)[nH]c3ccccc23)o1`, the max response is -2.02%.

For `CSc1nc(O)c(Cc2ccccc2)c(=O)[nH]1`, the max response is -3.85%.

With `O=C(NNC(=S)Nc1ccc(F)cc1)[C@H]1C[C@@H]1c1ccccc1`, the max response was -2.55%.

For the origin of these results see PubChem BioAssay AID2314 (National Center for Advancing Translational Sciences (NCATS), 2010).
